In PubChem BioAssay AID1053126 (Broad Institute, 2014):
Potency and affinity values are given separately. Values without a mark were called inactive.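 The calls were made as follows: active = cell killing with a fitted half-effect concentration at or below twice the top valid dose; inconclusive = flat curve with 30 to 70 percent drop, or poor fit; inactive = the rest.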

assay: HEK293T cell cytotoxicity, dose response, cytotoxicity control, ATP luminescence, cherry-pick, set 6 (AID 1053126); conditions: HEK293T viability, CellTiter-Glo ATP luminescence, 72 h; series mostly up to 26 µM; activity change, negative = cytotoxicity: at the top concentration;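 also: 0% = neutral control wells and -100% = mitoxantrone 10 µM positive control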

SMILES	activity change, negative = cytotoxicity [%]
Cn1cccc1/C=N/NC(=O)c1sc2cc(Cl)ccc2c1Cl	-10.6
Cc1ccc(NC(=O)Nc2ccnc(-c3cccnc3)n2)cc1	-11.9
CCc1nc(SCC(=O)c2ccccc2)c2ccccc2n1	-14.7
Cc1noc(C)c1-c1ccc(C(=O)NCCc2ccccc2)c2occc12	-10.6
O=C(O)c1ccc(-c2ccc(/C=C3\NC(=O)N(Cc4ccc(Cl)cc4)C3=O)o2)cc1	-3.02
CCOC(=O)C1CCCN(CCCc2ccccc2)C1 (configuration not stated)	-3.56
Cc1ccc(O)c(NC(=S)NC(=O)COc2ccc(Br)cc2)c1	17.8
O=C(Cc1csc(-c2ccccc2)n1)NCc1ccccc1F	9.15
COc1c(Cl)cc(-c2noc(C)c2C(=O)NCc2ccc3c(c2)OCO3)cc1Cl	-4.64
N#Cc1c(NCCCO)nc(NCc2ccccc2)c2c1CCN(Cc1ccccc1)C2	-9.15
O=[N+]([O-])c1cccc(-c2n[nH]c(=S)n2-c2ccc(Br)cc2)c1	12.7
CCNC(=O)c1cc2c(=O)n3cccc(C)c3nc2n(Cc2ccc(C)cc2)c1=N	-19.1
Nc1nc(-c2cc(O)ccc2[N+](=O)[O-])cc(-c2ccccc2)c1[N+](=O)[O-]	1.04
O=C(c1ccc(F)cc1)C1CCN(C(=O)Nc2ccccc2Cl)CC1	-6.61
O=C(C1=NN(c2ccccc2)C2C(=O)N(c3ccccc3)C(=O)C12)c1ccccc1 (configuration not stated)	50.5
Cn1c(=N)c(S(=O)(=O)c2ccccc2)cc2c(=O)n3ccccc3nc21	-19.3
O=C(COC(=O)c1cc(S(=O)(=O)N2CCCCC2)ccc1N1CCOCC1)c1ccccc1Cl	-13.4
